This is a sample that favours compounds with a hit; in the whole collection about 4.5% have one here.
Gli-Sufu antag: Gli-Sufu pathway antagonists, primary screen, luciferase luminescence, Sufu-KO-LIGHT cells, uHTS. AID 588413, 2011. hit rate 0.74% among 340,000. Sufu-KO-LIGHT fibroblasts, Gli luciferase reporter luminescence. inhibition, % at 5 µM;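 active means inhibition above about 55%, limit read from the data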
Mdm2 MdmX PPI: inhibitors of human Mdm2-MdmX association, primary screen, cell-based, luminescence, split luciferase, SaOS-2, uHTS; Protein Mdm4 (Homo sapiens) + E3 ubiquitin-protein ligase Mdm2 (Homo sapiens), …; SaOS-2 split-luciferase Mdm2/MdmX complementation; inhibition, % at 8 µM; hit rate 3% among 330,000;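 active means inhibition of at least 50% at 8 µM in the primary screen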
Target sequence (O15151 whole entry, looked up): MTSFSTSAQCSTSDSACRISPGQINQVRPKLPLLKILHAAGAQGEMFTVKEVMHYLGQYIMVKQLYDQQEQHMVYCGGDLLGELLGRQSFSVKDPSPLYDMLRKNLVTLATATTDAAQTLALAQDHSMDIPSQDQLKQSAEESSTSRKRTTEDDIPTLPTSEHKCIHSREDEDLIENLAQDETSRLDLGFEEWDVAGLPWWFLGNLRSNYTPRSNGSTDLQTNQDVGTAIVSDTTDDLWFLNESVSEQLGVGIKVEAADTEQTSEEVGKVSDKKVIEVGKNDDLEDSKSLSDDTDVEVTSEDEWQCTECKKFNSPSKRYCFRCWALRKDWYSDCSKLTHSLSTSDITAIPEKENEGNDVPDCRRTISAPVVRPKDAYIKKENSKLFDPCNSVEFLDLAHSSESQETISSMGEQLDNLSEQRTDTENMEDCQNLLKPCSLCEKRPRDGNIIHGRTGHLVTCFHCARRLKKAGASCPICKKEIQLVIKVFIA
Target sequence (Q00987 whole entry, looked up): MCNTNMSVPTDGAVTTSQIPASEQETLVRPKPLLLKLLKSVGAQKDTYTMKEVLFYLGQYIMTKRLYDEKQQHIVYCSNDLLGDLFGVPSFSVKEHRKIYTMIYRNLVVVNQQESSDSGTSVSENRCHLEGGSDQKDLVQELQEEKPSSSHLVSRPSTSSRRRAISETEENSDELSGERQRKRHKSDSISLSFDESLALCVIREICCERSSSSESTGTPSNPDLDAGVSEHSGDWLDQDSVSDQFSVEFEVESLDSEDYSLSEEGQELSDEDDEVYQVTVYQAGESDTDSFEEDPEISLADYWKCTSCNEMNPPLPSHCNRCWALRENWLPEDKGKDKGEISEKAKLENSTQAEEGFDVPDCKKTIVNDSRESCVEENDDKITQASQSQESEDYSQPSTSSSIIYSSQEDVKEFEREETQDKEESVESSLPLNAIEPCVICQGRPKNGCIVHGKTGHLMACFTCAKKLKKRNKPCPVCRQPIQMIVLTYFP
CSC inhib: cancer stem cell viability inhibitors, primary screen, luminescence | hit rate 1.1% among 300,000 | cancer stem cell-like cells viability | inhibition, % at 7.5 µM | AID 2717, 2010; in the data active means inhibition above about 75%; tested in HMLE shEcad cells
Jurkat NFkB inh: inhibitors of induced NF-kB luciferase reporter, primary screen, TCR NF-kB activation inhibitor project, cell-based, luminescence, uHTS; inhibition, % at 4 µM; Jurkat, PMA/ionomycin-induced NF-kB luciferase reporter; hit rate 0.53% among 330,000; in the data active means inhibition above about 50%
697 NFkB inh: inhibitors of PMA/ionomycin-induced NF-kB reporter, 697 cells, primary screen, B-cell NF-kB inhibitor project, cell-based, luminescence, uHTS; inhibition, % at 4 µM; hit rate 0.33% among 330,000; 697 B-cell NF-kB luciferase reporter, 16 h; AID 435022, 2010; in the data active means inhibition above about 35%
aSyn UTR inh: MLPCN primary screen, SNCA 5' untranslated region | hit rate 0.82% among 300,000 | alpha-synuclein 5'UTR reporter, inhibitor activity | inhibition, % (tested at 7.5 µM); in the data active means inhibition above about 60%;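 further: H4 neuroglioblastoma cells stably carrying SNCA 5'UTR luciferase fusion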
Gli antag conf: Gli-SUFU pathway antagonists, confirmation, single concentration, luciferase luminescence, Sufu-KO-LIGHT cells; Gli luciferase reporter; shares compounds with Gli-Sufu antag; hit rate 40% among 2,500; inhibition, % at 5 µM;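 active means mean inhibition at 5 µM reaching about 45%, limit read from the data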
SufuKO cytotox: cytotoxicity in Sufu-KO-LIGHT cells, confirmation, cytotoxicity control for Gli-SUFU antagonist project, cell-based, ATP luminescence, single concentration | hit rate 32% among 2,500 | cytotoxicity, % at 5 µM | shares compounds with Gli-Sufu antag;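 active means mean cytotoxicity at 5 µM above about 25%, limit read from the data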;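 further: cells exposed to compound overnight for roughly 16 to 18 hours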
Wnt3a counter: Wnt3a reporter signal inhibition, confirmation, counter-screen for Gli-SUFU antagonist project, Wnt-LIGHT cells, luminescence, single concentration. AID 651995, 2013. shares compounds with Gli-Sufu antag. Wnt3a-driven luciferase reporter. hit rate 20% among 2,500. inhibition, % at 6.25 µM;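 active means mean inhibition above about 25%, limit read from the data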
Numbers stand for hits; 0 = inactive; - = no result shown.

SMILES	Gli-Sufu antag	Mdm2 MdmX PPI	CSC inhib	Jurkat NFkB inh	697 NFkB inh	aSyn UTR inh	Gli antag conf	SufuKO cytotox	Wnt3a counter
CCOc1ncccc1C(=O)OCC(=O)NC1CCCCC1	0	0	0	0	0	-	-	-	-
Cc1nc(Nc2ccccc2)sc1C(=O)c1ccccc1	0	0	-	0	0	0	-	-	-
C[N+]1=C(/C=C/Nc2ccccc2Cl)C(C)(C)c2ccccc21	56.2	0	0	0	0	0	52.2	38.5	0
CCOc1ccccc1N1CCN(CC(=O)Nc2ccnn2C2CCCC2)CC1	0	0	-	0	0	-	-	-	-
CCn1cc[n+](C)c1P(c1ccccc1)c1ccccc1	0	0	0	0	0	0	55.2	0	0
CCN(CC)C(=O)C1=C(C)NC(=S)NC1c1ccc(C)s1 (centres undefined)	0	0	0	0	0	0	-	-	-
COc1cc(NS(=O)(=O)c2ccc(C)cc2C)cc(OC)c1OC	0	0	0	0	0	0	50	0	0
COc1cc([N+](=O)[O-])ccc1NC(=S)Nc1cc(C(=O)OC(C)C)cc(C(=O)OC(C)C)c1	0	0	0	0	0	0	-	-	-
Clc1ccc(SCCOCCN2CCCCC2)cc1	79	0	0	0	0	0	0	0	0
COc1ccc(N2CCN(C(=O)c3ccc(OCC4CCCO4)cc3)CC2)cc1 (centres undefined)	0	0	0	0	0	0	-	-	-
C=CCN=C1CCCc2c1[nH]c1ccc(C)cc21	0	0	0	0	0	0	-	-	-
CCn1c(SCC(=O)N2CCOCC2)nc2c([nH]c3ccccc32)c1=O	0	0	0	0	0	0	-	-	-
Cc1cc(O)c(C(C)C)cc1N=Nc1ccccc1C(=O)O	0	0	0	0	0	0	-	-	-
CCOc1ccc(N(C)C(=O)CCc2nnc3ccc(N4CCCCC4)nn23)cc1	59	0	0	0	0	0	0	0	0
CC(OC(=O)CCC(=O)c1ccc(Cl)s1)C(=O)NC1(C#N)CCCCC1 (centres undefined)	94	0	0	0	0	-	0	0	0
CC(=Nc1ccc(O)cc1)c1sc2ccccc2c1O	0	0	0	0	0	0	-	-	-
O=C(Cc1c(Cl)cccc1Cl)NCCc1ccc(Cl)cc1	0	0	0	0	0	0	-	-	-
Cc1cnc(C(=O)OCC(=O)N(Cc2ccccc2)C(C)(C)C)cn1	0	0	0	0	0	-	-	-	-
c1ccc2c(CN3CCSCC3)cccc2c1	0	0	0	0	0	0	-	-	-
CC(CCc1ccccc1)NC(=O)C1CC1 (centres undefined)	61	0	0	0	0	0	0	0	0
CCNC(=S)N(CCN(C)C)Cc1cc2cc(OCC)ccc2[nH]c1=O	60	0	0	0	0	0	0	0	0
CCCCNC(=O)c1ccc2c(c1)C(=O)N(Cc1ccncc1)C2=O	0	0	-	0	0	0	-	-	-
COc1ccc(-c2nc(CSCC(=O)NC3CCN(Cc4ccccc4)CC3)c(C)o2)cc1OC	0	0	0	0	0	0	-	-	-
O=C1CCCc2[nH]c3cccc(/C(=C/c4ccccc4)c4ccccc4)c3c21	0	0	0	0	0	0	-	-	-
CCN(Cc1ccccc1)C(=O)COC(=O)c1cc(S(=O)(=O)Nc2ccccc2OC)ccc1O	58	0	0	0	0	-	0	0	0
SMILES	Gli-Sufu antag	Mdm2 MdmX PPI	CSC inhib	Jurkat NFkB inh	697 NFkB inh	aSyn UTR inh	Gli antag conf	SufuKO cytotox	Wnt3a counter
COC(=O)c1ccc(OCc2cc(=O)n3ccsc3n2)cc1	80	0	0	0	0	0	0	0	0
COc1ccc(CNC(=O)CC2C[C@H](C(=O)N3CCOCC3)[C@@]3(C)c4[nH]c5ccccc5c4CCN3C2=O)cc1OC (some centres undefined)	0	0	0	0	0	-	-	-	-
CCc1cc(=O)n2[nH]c(C)c(-c3ccc(OC)cc3)c2n1	0	0	0	0	0	0	-	-	-
COc1cc(S(=O)(=O)NCc2ccncc2)ccc1Br	68	0	0	0	0	0	61	0	30
CC(=O)Nc1ccc(S(=O)(=O)Nc2ccccc2C(=O)N2CCCC2)cc1	0	0	0	0	0	0	-	-	-
COC(=O)CNC(=O)CNC(=O)c1nn(-c2ccc(OC)c(OC)c2)c(=O)c2ccccc12	0	0	0	0	0	0	0	0	0
CCOc1ccc(-c2[nH]ncc2-c2ccccc2)c(O)c1	55.3	0	0	0	0	0	0	0	0
COC(=O)c1cc(S(=O)(=O)N2CCCCC2)c[nH]1	0	0	0	0	0	0	-	-	-
COc1ccc2ccccc2c1CN(C)Cc1ccccc1	82.6	0	0	0	0	0	0	0	0
CC(/C=C1\SC(=O)N(CCCC(=O)O)C1=O)=C\c1ccccc1	60.2	-	0	-	-	102.5	72.8	0	100.4
COc1ccc(CCN2C(=O)CC(C(N)=O)SC2=Nc2ccccc2)cc1OC (centres undefined)	0	0	0	0	0	0	-	-	-
CC#CCN1c2ccccc2[C@]23C[C@@H](C(=O)OC)N(C(C)=O)C2=NC(C(=O)OC)=C(C(=O)OC)[C@H]13	0	0	0	0	0	0	-	-	-
Cc1ccc(C(=O)O)cc1NC(=O)Nc1ccc2c(c1)OCO2	56.1	0	0	0	0	0	0	0	0
CCC(CO)Oc1cc(NCc2ccc(C(C)(C)C)cc2)c2ncn(C(C)C)c2c1 (centres undefined)	58	0	-	0	0	-	48	0	30
COCCNC(=O)CCn1nc(-c2ccc(Cl)cc2)c2ccccc2c1=O	0	0	0	0	0	0	0	0	0
CCN(C1CCCCC1)S(=O)(=O)c1ccc(S(=O)(=O)NCc2ccncc2)cc1	60	0	0	0	0	0	50	31	55
Cc1ccc(C(=O)NC(=S)Nc2cccnc2Cl)cc1	0	0	0	0	0	0	-	-	-
CCNC(=O)/C(C#N)=C/c1c(N(Cc2ccccc2)Cc2ccccc2)nc2ccccn2c1=O	88.5	0	0	0	0	0	0	0	0
Cc1ccc2c(c1)cc1c(=O)n(CC(=O)N3CCCC3)nc(C)n12	0	0	0	0	0	0	-	-	-
CCOC(=O)C1(CCOc2ccccc2)CCN(Cc2cccc(-n3cccn3)c2)CC1	0	0	0	0	0	0	0	0	0
CCOc1ccccc1NC(=S)NC(=O)CCCOc1ccc(Cl)cc1Cl	65	0	0	0	0	0	0	0	0

Assay outcomes deposited in PubChem BioAssay by several laboratories.
